hgDAF12 agonist – H. glycines DAF-12 receptor agonists, primary screen, cell-based, luminescence, HEK293, GAL4 fusion, UAS-luciferase; HEK293 GAL4-hgDAF12 UAS-luciferase reporter, agonist luminescence; normalized to butyrate control; actives 1.8% (n = 370,000); activation, % at 6.8 µM;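 active = activation above a cutoff set at the mean of all screened compounds plus 3 SD, cut at about 10% in these data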;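 also: 0% = DMSO wells and 100% = sodium butyrate wells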
DAX1 inh-1 – DAX1 (NR0B1) inhibitors on StAR promoter, primary screen, cell-based, luminescence, SF-1 (NR5A1), full-length DAX-1; actives 1.1% (n = 370,000); inhibition, % at 6.8 µM; HEK293T StAR-luciferase reporter, SF-1/DAX-1 repression relief;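 active = inhibition above the mean over all tested compounds plus 3 SD, cut at about 3.6% in these data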;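 also: 0% = DAX-1 cells with DMSO and 100% = cells lacking DAX-1 with DMSO; higher inhibition means more luminescence from relief of DAX-1 repression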
DAX1 inh-2 – DAX1 (NR0B1) inhibitors, primary screen, cell-based, HEK293, Gal4-DAX1, luciferase luminescence; actives 0.99% (n = 340,000); inhibition, % at 6.75 µM; HEK293 Gal4-DAX1 luciferase reporter;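 active = inhibition above the mean over all tested compounds plus 3 SD, cut at about 4.2% in these data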;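 also: 0% = DAX1-transfected cells with DMSO and 100% = empty-vector control cells with DMSO; inhibition shows as a rise in luminescence from relieved DAX1 repression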
Target sequence (P51843 207-470 limits assumed): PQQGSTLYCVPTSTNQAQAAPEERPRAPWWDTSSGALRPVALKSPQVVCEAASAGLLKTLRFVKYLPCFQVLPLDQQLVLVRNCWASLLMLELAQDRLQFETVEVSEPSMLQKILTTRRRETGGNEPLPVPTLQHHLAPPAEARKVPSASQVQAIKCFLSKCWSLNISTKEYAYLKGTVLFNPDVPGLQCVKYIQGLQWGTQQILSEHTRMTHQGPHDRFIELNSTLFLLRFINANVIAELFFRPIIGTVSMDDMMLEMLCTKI
hcDAF-12 act – H. contortus DAF-12 nuclear receptor activators, primary screen, cell-based, luminescence, HEK293, lit1-tk-luc reporter; actives 1.4% (n = 370,000); HEK293 hcDAF-12 lit1-tk-luc reporter; 0% DMSO, 100% Δ7-dafachronic acid; activation, % at 6.8 µM;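 active = activation above the mean of all tested compounds plus 3 SD, cut at about 5.5% in these data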;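 also: 100% = response to 3 µM Δ7-dafachronic acid high control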
ssDAF12 agonist – S. stercoralis DAF-12 nuclear receptor activators, primary screen, cell-based, luminescence, HEK293, GRIP1 co-expression, lit1-tk-luc; HEK293 ssDAF-12/GRIP1 lit1-tk-luc reporter; % of 3 µM dafachronic acid response; AID 652126, 2013; actives 1% (n = 370,000); activation, % at 6.8 µM;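 active = activation above the mean over all tested compounds plus 3 SD, cut at about 0.9% in these data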;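 also: 0% = DMSO-only wells and 100% = 3 µM delta7-dafachronic acid wells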
The depositor's hits bear a star; nt = no result shown. Hits are enriched below; roughly 4.1% of the tested compounds scored in any of these assays.

SMILES	hgDAF12 agonist	DAX1 inh-1	DAX1 inh-2	hcDAF-12 act	ssDAF12 agonist
COc1ccc(NC(=O)COCC(=O)Nc2ccc(C)cc2)cc1	-1	0	5.6*	0	-1
c1csc(C2Nc3ccccc3-c3nc4ccccc4n32)c1 (centres undefined)	10	2	-1	3	0
CCCC1CCC2(CCC(=O)N2CCO)CC1 (centres undefined)	4	1	nt	-1	-2
CCOC(=O)[C@]12CCCC=C1N(CCC1=CCCCC1)C(=O)[C@H](CC(=O)NCCCN1CCCC1=O)C2	-1	-1	nt	-1	-1
Clc1ccc(-c2csc(Nc3cccnc3)n2)cc1	3	0	2	1	-1
CSCC[C@H](NC(=O)c1cc([N+](=O)[O-])ccc1Cl)c1nc2ccccc2[nH]1	1	1	1	5.9*	0
c1ccc(CCCCc2ccncc2)cc1	2	-1	-1	-1	-1
O=c1c2ccccc2sn1-c1ccc(S(=O)(=O)N2CCCCC2)cc1	2	0	-1	0	1.1*
Cc1ccc(-c2nc3ncccn3c2NC(=O)Nc2ccc(OC(F)(F)F)cc2)cc1	-1	0	nt	1	-1
Cc1ccc(SCC(=O)c2ccc[nH]2)cc1	11*	0	1	0	-1
C=C1[C@@H]2CC[C@H]3[C@]4(C)[C@@H](O)CC[C@@](C)(C(=O)OC)[C@H]4C[C@H](O)[C@]3(C2)[C@H]1O	-2	-1	nt	1	-1
O=C(CCC(=O)c1cccs1)NCCc1ccc(F)cc1	-3	3.8*	2	3	0
COc1cc(-c2cc(=O)c3c(O)cc(O)cc3o2)cc(OC)c1OC	-4	-1	nt	-2	-2
COc1ccc(Cc2nc3ccc(C(=O)NCc4cc(C)no4)cc3o2)cc1	8	3.7*	1	2	-1
Cc1cc(NCc2ccccn2)n2ncc(-c3ccccc3)c2n1	12*	3	4.7*	5	1.3*
COc1cccc(C(=O)Nc2nnc(-c3cccs3)s2)c1	11*	2	2	3	0
O=C(c1cccnc1Cl)N1CCC(Oc2cccnc2)CC1	2	1	nt	-1	-1
CCCNC(=O)c1cc(-c2ccc3c(c2)OCO3)on1	11*	3	0	2	0
O=C(CN1CCc2ccccc21)NC(=O)NCc1ccco1	1	0	0	3	1.0*
O=C(N[C@H](Cc1ccccc1)C(=O)NCCCc1ccccc1)[C@H]1O[C@@H](n2ccc(=O)[nH]c2=O)[C@H](O)[C@@H]1O	-2	2	nt	-1	-1
O=C(Nc1nccs1)c1ccc(Br)s1	10	3	1	5.8*	0
c1ccc(-c2nn[nH]n2)cc1	-2	0	1	1	-1
CCCC(=O)Nc1nc2ccc(S(N)(=O)=O)cc2s1	3	0	1	4	0
O=C(O)c1ccc(-n2c(-c3cc(-c4ccco4)[nH]n3)n[nH]c2=S)cc1	0	0	-1	-1	-1
COc1ccc(Cc2c(-c3cccc(Cl)c3)nc3ccc(C)cn23)c(C)c1	10	4.0*	nt	1	0
CN(C)c1ccc(-c2ccnc3c2CC(C)(C(=O)NCc2ccncc2)O3)cc1 (centres undefined)	-2	-2	nt	-1	-2
CC(C)COc1cccc(C(=O)Nc2ccc(S(=O)(=O)N3CCOCC3)cc2)c1	1	0	-1	-2	-2
CCn1c(=O)c(C(=O)NNS(=O)(=O)c2ccc(Br)cc2)c(O)c2ccccc21	3	1	8.6*	1	0
C=CCn1c(C)nc2c(sc3nc4c(cc32)COC(C)(C)C4)c1=O	13*	1	4.7*	4	0

From PubChem BioAssay
